According to PubChem BioAssay (EPA / NIEHS):
The source made the active and inactive calls. Rule for the calls: active = hit-call score of the fitted dose curve at least 0.9, where 1 is the maximum; inactive = score below 0.9.

Assays:
Settings in all cases: mRNA level, 48 h; actives raise or lower the signal
[1] = read-out: Peroxisomal acyl-coenzyme A oxidase 1 (ACOX1) gene, ACOX1 (gene 51); assay: LTEA_HepaRG_ACOX1: Life Technologies and Expression Analysis (LTEA) Assay for Peroxisomal acyl-coenzyme A oxidase 1 (ACOX1) gene using HepaRG (AID 2283467)
Procedure, shortened: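 Differentiated human HepaRG cells were exposed in duplicate for 48 h in serum-free induction medium to eight half-log concentrations up to 100 uM in 0.5% DMSO. ACOX1 mRNA was then quantified by TaqMan qRT-PCR, normalized to ACTB, GAPDH and POLR2A.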

[2] = read-out: Alkaline Phosphatase, Placental (ALPP) gene, ALPP (gene 250); assay: LTEA_HepaRG_ALPP: Life Technologies and Expression Analysis (LTEA) Assay for Alkaline Phosphatase, Placental (ALPP) gene using HepaRG (AID 2283468)
Procedure, shortened: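 HepaRG cells plated 48 h, then exposed in duplicate for 48 h in serum-free induction medium to 8-point half-log series from 100 uM in 0.5% DMSO. ALPP mRNA by TaqMan qRT-PCR, normalized to ACTB/GAPDH/POLR2A; bidirectional fit versus DMSO.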

[3] = read-out: Bcl-2 (BAD) gene, BAD (gene 572); assay: LTEA_HepaRG_BAD: Life Technologies and Expression Analysis (LTEA) Assay for Bcl-2 (BAD) gene using HepaRG (AID 2283469)
Procedure, shortened: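 Differentiated human HepaRG cells in serum-free induction medium were exposed in duplicate for 48 h to eight concentrations (top 100 uM, half-log steps, 0.5% DMSO). BAD mRNA was quantified by qRT-PCR normalised to ACTB, GAPDH and POLR2A, with bidirectional fitting versus DMSO.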

[4] = read-out: Bcl-2 (BAX) gene, BAX (gene 581); assay: LTEA_HepaRG_BAX: Life Technologies and Expression Analysis (LTEA) Assay for Bcl-2 (BAX) gene using HepaRG (AID 2283470)
Procedure, shortened: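 Differentiated HepaRG cells exposed 48 h in serum-free induction medium, eight half-log concentrations from 100 uM, in duplicate, 0.5% DMSO vehicle. BAX mRNA by TaqMan qRT-PCR, normalised to ACTB, GAPDH and POLR2A.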

[5] = read-out: adenosine kinase (ADK) gene, ADK (gene 132); assay: LTEA_HepaRG_ADK: Life Technologies and Expression Analysis (LTEA) Assay for adenosine kinase (ADK) gene using HepaRG (AID 2283471)
Procedure, shortened: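 Following 48 h exposure of HepaRG cells in 0.5% DMSO (top concentration 100 uM, duplicate wells), ADK mRNA induction or suppression was measured by qRT-PCR, normalised to ACTB/GAPDH/POLR2A, and fitted bidirectionally relative to vehicle.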

[6] = read-out: Alpha-fetoprotein (AFP) gene, AFP (gene 174); assay: LTEA_HepaRG_AFP: Life Technologies and Expression Analysis (LTEA) Assay for Alpha-fetoprotein (AFP) gene using HepaRG (AID 2283472)
Procedure, shortened: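 Differentiated human HepaRG cells exposed 48 h in serum-free induction medium, 8-point half-log series from 100 uM in 0.5% DMSO, duplicate. AFP mRNA by qRT-PCR, normalized to ACTB, GAPDH, POLR2A; bidirectional fit vs DMSO.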

[7] = read-out: BCL2L11 (gene 10018); assay: LTEA_HepaRG_BCL2L11: Life Technologies and Expression Analysis (LTEA) Assay for Bcl-2 (BCL2L11) gene using HepaRG (AID 2283473)
Procedure, shortened: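 Differentiated human HepaRG cells were exposed 48 h in serum-free induction medium to eight half-log concentrations up to 100 uM in 0.5% DMSO, in duplicate. BCL2L11 mRNA was quantified by TaqMan qRT-PCR, normalized to ACTB, GAPDH and POLR2A; induction or repression fitted versus DMSO.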

[8] = read-out: Apoptosis regulator Bcl-2 (Homo sapiens) (UniProt P10415); assay: LTEA_HepaRG_BCL2: Life Technologies and Expression Analysis (LTEA) Assay for Bcl-2 gene using HepaRG (AID 2283475)
Procedure, shortened: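 Differentiated human HepaRG cells in serum-free induction medium exposed 48 h, in duplicate, to 8-point half-log series from 100 uM in 0.5% DMSO. BCL2 mRNA by qRT-PCR (TaqMan/Fluidigm), normalized to ACTB, GAPDH, POLR2A; bidirectional fit against DMSO.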

[9] = read-out: Bcl-2 (BID) gene, BID (gene 637); assay: LTEA_HepaRG_BID: Life Technologies and Expression Analysis (LTEA) Assay for Bcl-2 (BID) gene using HepaRG (AID 2283476)
Procedure, shortened: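 Gene expression by qRT-PCR in HepaRG cells after 48 h exposure, duplicate wells, eight half-log concentrations topping at 100 uM in 0.5% DMSO. Normalized to ACTB, GAPDH, POLR2A; bidirectional fitting relative to DMSO.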

[10] = read-out: Caspase-3 (Homo sapiens) (UniProt P42574); assay: LTEA_HepaRG_CASP3: Life Technologies and Expression Analysis (LTEA) Assay for cysteine-aspartic acid protease (CASP3) using HepaRG (AID 2283477)
Procedure, shortened: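 Differentiated HepaRG cells, plated 48 h, were treated in duplicate in serum-free induction medium for 48 h with eight half-log concentrations up to 100 uM in 0.5% DMSO. CASP3 mRNA measured by qRT-PCR, normalized to ACTB, GAPDH, POLR2A.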

[11] = read-out: Cytochrome P450 (CYP24A1), CYP24A1 (gene 1591); assay: LTEA_HepaRG_CYP24A1: Life Technologies and Expression Analysis (LTEA) Assay for Cytochrome P450 (CYP24A1) using HepaRG (AID 2283478)
Procedure, shortened: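 HepaRG cells plated 48 h, then exposed in duplicate in serum-free induction medium for 48 h to 8-point half-log series from 100 uM in 0.5% DMSO. CYP24A1 mRNA by Fluidigm qRT-PCR, normalized to ACTB, GAPDH, POLR2A; bidirectional fit versus DMSO.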

[12] = read-out: Cytochrome P450 (CYP1A2), CYP1A2 (gene 1544); assay: LTEA_HepaRG_CYP1A2: Life Technologies and Expression Analysis (LTEA) Assay for Cytochrome P450 (CYP1A2) using HepaRG (AID 2283479)
Procedure, shortened: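 Differentiated human HepaRG cells in serum-free induction medium exposed 48 hours in duplicate to 8 half-log concentrations from 100 uM, 0.5% DMSO. CYP1A2 mRNA quantified by qRT-PCR, normalized to ACTB, GAPDH and POLR2A; bidirectional fitting versus DMSO.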

[13] = read-out: cysteine-aspartic acid protease (CASP8), CASP8 (gene 841); assay: LTEA_HepaRG_CASP8: Life Technologies and Expression Analysis (LTEA) Assay for cysteine-aspartic acid protease (CASP8) using HepaRG (AID 2283480)
Procedure, shortened: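 Differentiated human HepaRG cells, plated 48 h then switched to serum-free induction medium, were exposed in duplicate for 48 h to 8 half-log concentrations up to 100 uM in 0.5% DMSO. CASP8 mRNA was quantified by qRT-PCR, normalized to ACTB/GAPDH/POLR2A.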

[14] = read-out: Cytochrome P450 (CYP2B6), CYP2B6 (gene 1555); assay: LTEA_HepaRG_CYP2B6: Life Technologies and Expression Analysis (LTEA) Assay for Cytochrome P450 (CYP2B6) using HepaRG (AID 2283481)
Procedure, shortened: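 Differentiated human HepaRG cells in serum-free induction medium, dosed in duplicate for 48 h over 8 half-log concentrations topping at 100 uM (0.5% DMSO). CYP2B6 mRNA measured by TaqMan qRT-PCR, normalized to ACTB, GAPDH, POLR2A; bidirectional fit versus DMSO.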

[15] = read-out: CYP2C8 (gene 1558); assay: LTEA_HepaRG_CYP2C8: Life Technologies and Expression Analysis (LTEA) Assay for CYP2C8 using HepaRG (AID 2283483)
Procedure, shortened: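 Differentiated human HepaRG cells were exposed for 48 h in serum-free induction medium to eight half-log concentrations up to 100 uM in 0.5% DMSO, in duplicate. CYP2C8 mRNA was measured by TaqMan qRT-PCR, normalized to ACTB, GAPDH and POLR2A, and fitted bidirectionally against DMSO.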

[16] = read-out: CYP2C9 (gene 1559); assay: LTEA_HepaRG_CYP2C9: Life Technologies and Expression Analysis (LTEA) Assay for CYP2C9 using HepaRG (AID 2283484)
Procedure, shortened: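 Differentiated human HepaRG cells were exposed 48 h in serum-free induction medium to eight half-log concentrations up to 100 uM in 0.5% DMSO. CYP2C9 mRNA was measured by qRT-PCR, normalized to ACTB, GAPDH and POLR2A, and fitted bidirectionally against DMSO.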

[17] = read-out: CYP2E1 (gene 1571); assay: LTEA_HepaRG_CYP2E1: Life Technologies and Expression Analysis (LTEA) Assay for CYP2E1 using HepaRG (AID 2283485)
Procedure, shortened: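 HepaRG cells, plated 48 h, then exposed 48 h in serum-free induction medium to eight half-log concentrations from 100 uM in 0.5% DMSO, duplicate. CYP2E1 mRNA by qRT-PCR, normalized to ACTB/GAPDH/POLR2A; bidirectional fit versus DMSO.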

[18] = read-out: CYP4A11 (gene 1579); assay: LTEA_HepaRG_CYP4A11: Life Technologies and Expression Analysis (LTEA) Assay for CYP4A11 using HepaRG (AID 2283486)
Procedure, shortened: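 Differentiated HepaRG cells, 48 h after plating, exposed in duplicate for 48 h to 8 half-log concentrations up to 100 uM in 0.5% DMSO in serum-free induction medium. CYP4A11 mRNA measured by TaqMan qRT-PCR, normalized to ACTB, GAPDH and POLR2A.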

Sequence of Caspase-3 (Homo sapiens) (P42574 whole entry, looked up): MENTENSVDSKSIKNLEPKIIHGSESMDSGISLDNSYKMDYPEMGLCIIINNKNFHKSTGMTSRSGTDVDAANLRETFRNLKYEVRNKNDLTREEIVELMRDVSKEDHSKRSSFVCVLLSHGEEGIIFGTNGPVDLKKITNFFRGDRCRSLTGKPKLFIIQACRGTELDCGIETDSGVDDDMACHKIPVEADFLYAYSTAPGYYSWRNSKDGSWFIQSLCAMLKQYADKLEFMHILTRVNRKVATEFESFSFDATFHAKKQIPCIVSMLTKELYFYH
Sequence of Apoptosis regulator Bcl-2 (Homo sapiens) (P10415 whole entry, looked up): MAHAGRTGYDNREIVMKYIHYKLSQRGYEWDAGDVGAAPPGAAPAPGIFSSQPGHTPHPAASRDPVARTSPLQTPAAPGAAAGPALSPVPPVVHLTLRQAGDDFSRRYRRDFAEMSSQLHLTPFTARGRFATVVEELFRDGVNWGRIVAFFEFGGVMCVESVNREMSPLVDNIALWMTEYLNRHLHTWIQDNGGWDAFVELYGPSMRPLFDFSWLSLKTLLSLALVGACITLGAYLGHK

ClC1=C(Cl)[C@]2(Cl)[C@@H]3[C@H]4C[C@H]([C@@H]5O[C@H]45)[C@@H]3[C@@]1(Cl)C2(Cl)Cl
outcome [1]: inactive | outcome [2]: inactive | outcome [3]: inactive | outcome [4]: inactive | outcome [5]: inactive | AC50 [6]: 31.1 µM (active) | outcome [7]: inactive | AC50 [8]: 9.92 µM (active) | outcome [9]: inactive | outcome [10]: inactive | outcome [11]: inactive | outcome [12]: inactive | outcome [13]: inactive | AC50 [14]: 1.01 µM (active) | outcome [15]: inactive | outcome [16]: inactive | AC50 [17]: 22.6 µM (active) | AC50 [18]: 24.6 µM (active)

CCCCCCCCOC(=O)c1ccccc1C(=O)OCCCCCCCC
outcome [1]: inactive | outcome [2]: inactive | outcome [3]: inactive | outcome [4]: inactive | outcome [5]: inactive | outcome [6]: inactive | outcome [7]: inactive | outcome [8]: inactive | outcome [9]: inactive | outcome [10]: inactive | outcome [11]: inactive | outcome [12]: inactive | outcome [13]: inactive | AC50 [14]: 16.3 µM (active) | outcome [15]: inactive | outcome [16]: inactive | outcome [18]: inactive

CCCCCCOC(=O)c1ccccc1C(=O)OCCCCCC
outcome [1]: inactive | outcome [2]: inactive | outcome [3]: inactive | outcome [4]: inactive | outcome [5]: inactive | outcome [6]: inactive | outcome [7]: inactive | outcome [8]: inactive | outcome [9]: inactive | outcome [10]: inactive | outcome [11]: inactive | AC50 [12]: 50 µM (active) | outcome [13]: inactive | outcome [14]: inactive | outcome [15]: inactive | outcome [16]: inactive | AC50 [18]: 74.7 µM (active)

O=C(O)C(F)(F)C(F)(F)C(F)(F)C(F)(F)C(F)(F)C(F)(F)C(F)(F)C(F)(F)F
AC50 [1]: 90.4 µM (active) | AC50 [2]: 50 µM (active) | outcome [3]: inactive | AC50 [4]: 76.3 µM (active) | outcome [5]: inactive | AC50 [6]: 78.4 µM (active) | AC50 [7]: 50 µM (active) | AC50 [8]: 73.6 µM (active) | outcome [9]: inactive | outcome [10]: inactive | outcome [11]: inactive | AC50 [12]: 83.6 µM (active) | outcome [13]: inactive | AC50 [14]: 82.4 µM (active) | AC50 [15]: 80 µM (active) | AC50 [16]: 80.5 µM (active) | AC50 [17]: 93.9 µM (active) | AC50 [18]: 89.5 µM (active)
